In PubChem BioAssay (EPA / NIEHS):
Some structures have more than one record in an assay (separate samples or runs), and their calls can disagree. Active and inactive are the calls of the source. The calls were made as follows: active = hit-call score of the fitted dose curve at least 0.9, where 1 is the maximum; inactive = score below 0.9.

experiment: ATG_GATA_CIS: Attagene CIS-FACTORIAL HepG2 Assay for human GATA Binding Protein (AID 2282944); settings: HepG2 GATA cis-element reporter, Attagene multiplex mRNA; actives raise or lower the signal
Description: ATG_CIS is a cell-based, multiplexed-readout assay that uses HepG2, a human liver cell line, with measurements taken at 24 hours after chemical dosing in a 24-well plate.ATG_GATA_CIS is one of 52 assay component(s) measured or calculated from the ATG_CIS assay. It is designed to make measurements of mRNA induction, a form of inducible reporter, as detected with fluorescence intensity signals by Reverse transcription polymerase chain reaction (RT-PCR) and Capillary electrophoresis technology.Data from the assay component ATG_GATA_CIS was analyzed into 1 assay endpoint. This assay endpoint, ATG_GATA_CIS, was analyzed with bidirectional fitting relative to DMSO as the negative control and baseline of activity. Using a type of inducible reporter, measures of mRNA for gain or loss-of-signal activity can be used to understand the reporter gene at the transcription factor-level as they relate to the gene GATA1. Furthermore, this assay endpoint can be referred to as a primary readout, because this assay has produced multiple assay endpoints where this one serves a reporter gene function. To generalize the intended target to other relatable targets, this assay endpoint is annotated to the dna binding intended target family, where the subfamily is GATA proteins.
Human liver HepG2 cells are transiently transfected with multiple reporter transcription units (MRTUs) in 6-well plates using FuGene 6 reagent (Roche; 3 ml FuGene/1 mg DNA). The MRTU constructs are regulated by a cis-regulating element (promoter). […] A major difference between the CIS and TRANS system is that in CIS activities of endogenous TFs are measured, whereas the TRANS assay evaluates changes in activities of exogenous, chimeric NR-Gal4 proteins. […] At the end of 24 hour incubation, total RNA was isolated using TriZol reagent (Invitrogen). The isolated RNA is then reverse-transcribed using oligo(dT) primer and Mo-MLV reverse transcriptase (Invitrogen) with DNAse I (Ambion) treatment for 30 min. The one-tenth of the produced cDNA was amplified by PCR using Taq DNA polymerase (Invitrogen) and two reporter sequence-specific primers. The PCR products were fluorescently labeled by primer extension with 6-arboxyfluorescein (6-FAM) 5'-labeled reporter sequence-specific primer (2 min at 95 C, 20 s at 68 C and 10 min at 72 C) and these products were digested with 5U of HpaI (New England Biolabs) for 2h at 37 C. The fragments were purified using Qiaquick PCR columns (Qiagen), analyzed on an ABI 3130xL genetic analyzer (Applied Biosystems) with peak positions identified by using a set of X-rhodamine (ROX)-labeled MapMarker1000 molecular weight standards (BioVentures). The raw capillary electrophoresis data was processed using Attagraph software (Attagene).

SMILES	outcome	AC50
Cc1[nH]c(=O)n(C(C)(C)C)c(=O)c1Cl	inactive	
Oc1cc(Cl)ccc1Oc1ccc(Cl)cc1Cl	inactive	5.97 µM (active)
CN1CSC(=S)N(C)C1	inactive	
Oc1ccc(Cl)cc1Cc1ccccc1	inactive	20.2 µM (active)
CC1(C)C(C=C(Cl)Cl)C1C(=O)OC(C#N)c1ccc(F)c(Oc2ccccc2)c1 (stereo not given)	inactive	
COc1nn(CSP(=S)(OC)OC)c(=O)s1	inactive	
CCC(C)(NC(=O)c1cc(Cl)c(C)c(Cl)c1)C(=O)CCl (stereo not given)	inactive	
CCOCN(C(=O)CCl)c1c(C)cccc1CC	inactive	
COc1cc(OC)nc(NC(=O)NS(=O)(=O)c2cc(NC=O)ccc2C(=O)N(C)C)n1	inactive	
CNC(=O)CSP(=S)(OC)OC	inactive	
COC(=O)c1ccccc1S(=O)(=O)NC(=O)Nc1nc(C)nc(OC)n1	inactive	
CCN(CC)C(=O)SCc1ccc(Cl)cc1	inactive	
CC(C)OC(=O)Nc1cccc(Cl)c1	inactive	
CNC(=O)Oc1ccccc1OC(C)C	inactive	
O=S(=O)(O)C(F)(F)C(F)(F)C(F)(F)C(F)(F)C(F)(F)C(F)(F)C(F)(F)C(F)(F)F	inactive	44.4 µM (active)
O=C(O)CCCOc1ccc(Cl)cc1Cl	inactive	
CCc1ccc(C(=O)NN(C(=O)c2cc(C)cc(C)c2)C(C)(C)C)cc1	inactive	
CC(C)N(C(=O)COc1nnc(C(F)(F)F)s1)c1ccc(F)cc1	inactive	
CCCN(CCC)c1c([N+](=O)[O-])cc(C(F)(F)F)cc1[N+](=O)[O-]	inactive	

SMILES	outcome	AC50
O=C(O)COc1ccc(Cl)cc1Cl	inactive	
C[C@H]1[C@H](c2ccc(Cl)cc2)SC(=O)N1C(=O)NC1CCCCC1	inactive	
O=[N+]([O-])/N=C1\NCCN1Cc1ccc(Cl)nc1	inactive	
Clc1ccccc1-c1nnc(-c2ccccc2Cl)nn1	inactive	
CC[C@H](C)[C@H]1O[C@]2(C=C[C@@H]1C)C[C@@H]1C[C@@H](C/C=C(\C)[C@@H](O[C@H]3C[C@H](OC)[C@@H](O[C@H]4C[C@H](OC)[C@@H](O)[C@H](C)O4)[C@H](C)O3)[C@@H](C)/C=C/C=C3\CO[C@@H]4[C@H](O)C(C)=C[C@@H](C(=O)O1)[C@]34O)O2 (tested in a mixture with another compound)	inactive	
CC(C)(C)C(O)/C(=C\c1ccc(Cl)cc1Cl)n1cncn1 (stereo not given)	inactive	
CCCN(CCOc1c(Cl)cc(Cl)cc1Cl)C(=O)n1ccnc1	inactive	
CCOC1Oc2ccc(OS(C)(=O)=O)cc2C1(C)C (stereo not given)	inactive	
O=[N+]([O-])c1c(Cl)c(Cl)c(Cl)c(Cl)c1Cl	inactive	
COP(=S)(OC)Oc1ccc(SC)c(C)c1	inactive	
O=S1OCC2C(CO1)C1(Cl)C(Cl)=C(Cl)C2(Cl)C1(Cl)Cl (stereo not given)	inactive	
CNC(=O)/C=C(\C)OP(=O)(OC)OC	inactive	
O=C1c2ccccc2C(=O)N1SC(Cl)(Cl)Cl	inactive	
O=C(NC(=O)c1c(F)cccc1F)Nc1ccc(OC(F)(F)C(F)OC(F)(F)F)c(Cl)c1 (stereo not given)	inactive	
COP(=O)(OC)OC=C(Cl)Cl	inactive	
COC(=O)c1ccccc1S(=O)(=O)NC(=O)N(C)c1nc(C)nc(OC)n1	inactive	
C#CCN1C(=O)COc2cc(F)c(N3C(=O)C4=C(CCCC4)C3=O)cc21	inactive	
CNC(=O)Oc1cccc(N=CN(C)C)c1		33.6 µM (active)
